target: Dual specificity protein kinase CLK2 (Homo sapiens) (UniProt P49760); conditions: at 1 µM;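 also: reported values are mean percent inhibition of CLK2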
Sequence (P49760 whole entry, looked up): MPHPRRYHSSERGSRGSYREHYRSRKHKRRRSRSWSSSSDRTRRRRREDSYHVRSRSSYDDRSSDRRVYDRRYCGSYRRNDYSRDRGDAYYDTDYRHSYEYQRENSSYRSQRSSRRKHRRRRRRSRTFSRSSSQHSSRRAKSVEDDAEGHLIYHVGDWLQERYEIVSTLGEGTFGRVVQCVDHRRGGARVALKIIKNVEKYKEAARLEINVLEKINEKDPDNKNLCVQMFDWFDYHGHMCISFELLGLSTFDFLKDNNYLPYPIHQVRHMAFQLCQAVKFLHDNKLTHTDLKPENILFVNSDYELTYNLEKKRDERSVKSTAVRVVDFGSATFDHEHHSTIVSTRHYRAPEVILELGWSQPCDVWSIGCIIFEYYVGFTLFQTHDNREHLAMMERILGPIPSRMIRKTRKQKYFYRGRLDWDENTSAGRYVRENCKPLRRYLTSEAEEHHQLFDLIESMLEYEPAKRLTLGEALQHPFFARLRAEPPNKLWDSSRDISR

Q: With O=C(Nc1n[nH]c2cc(-c3ccc(F)cc3)ccc12)C1CC1 as the compound, how does the inhibition read?
A: 0.48%

Q: For O=S(=O)(CCNCc1ccc(-c2ccc3ncnc(Nc4ccc(OCc5cccc(F)c5)c(Cl)c4)c3c2)o1)c1ccccc1, which inhibition is on record?
A: 1.31%

Q: With COc1cc2ncn(-c3cc(OCc4ccccc4C(F)(F)F)c(C(=O)N(C)C)s3)c2cc1OC as the compound, how does the inhibition read?
A: 2.04%

Q: How did the inhibition turn out when COc1ccc(-c2cc3c(N)ncnc3o2)cc1 was run?
A: 2.78%

Q: Which inhibition does the source give for Cc1ccc2c(-c3ccnc(Nc4ccccc4)n3)c(-c3ccc(F)cc3)nn2n1 here?
A: 2.23%

Q: How did the inhibition turn out when Nc1nc(-c2cccc(Cl)c2)c(-c2ccc3ncccc3n2)s1 was run?
A: 9.25%

Q: With CNC(=O)c1cncc(/C=C/c2ccccc2Cl)c1 as the compound, how does the inhibition read?
A: 0.35%

Q: For COc1ccc2c(-c3ccnc(Nc4cccc(OC(F)(F)F)c4)n3)cnn2n1, which inhibition is on record?
A: 98.3%

Q: Which inhibition does the source give for CCCN1CCC(c2ccc(Nc3nc(Nc4cc(F)ccc4C(N)=O)c4cc[nH]c4n3)c(OC)c2)CC1 here?
A: 93.8%

Q: Which inhibition does the source give for COc1cc2c(cc1Nc1nc(Nc3ccsc3C(N)=O)c3cc[nH]c3n1)N(C(=O)CN(C)C)CCC2(C)C here?
A: 79.5%

Q: For Fc1ccc(-c2cc(-c3c[nH]nc3-c3ccccn3)ccn2)cc1, which inhibition is on record?
A: 2.71%

Q: With CCNC(=O)O[C@H]1CN[C@H](C#Cc2cc3ncnc(Nc4ccc(OCc5cccc(F)c5)c(Cl)c4)c3s2)C1 as the compound, how does the inhibition read?
A: 2.34%

Q: c1ccc(COc2ccc(Nc3ncnc4ccc(-c5ccco5)cc34)cc2)cc1 was tested. Which inhibition did it give?
A: -0.79%

Q: Which inhibition does the source give for NC(=O)c1sc(-n2cnc3ccc(C(F)(F)F)cc32)cc1OCc1ccccc1Br here?
A: 27.6%

Q: How did the inhibition turn out when CS(=O)(=O)CCNCc1ccc(-c2ccc3ncnc(Nc4ccc(OCc5ccccc5)c(C(F)(F)F)c4)c3c2)o1 was run?
A: -2.13%

Q: Which inhibition does the source give for CC(=O)Nc1cccc(C#Cc2cncnc2Nc2ccc(OCc3cccc(F)c3)c(Cl)c2)c1 here?
A: 1.56%

Q: For CCn1c(-c2nonc2N)nc2ccccc21, which inhibition is on record?
A: 4.78%

Q: How did the inhibition turn out when COc1cccc(-n2ncc3c(N/N=C/c4ccc(F)cc4)ncnc32)c1 was run?
A: 4.42%

Q: CCN1CCC(CC(=O)Nc2n[nH]c3nnc(-c4cccc(F)c4F)cc23)CC1 was tested. Which inhibition did it give?
A: 29.9%

Q: How did the inhibition turn out when COc1cc(Nc2nccc(Nc3ccc4c(C)n[nH]c4c3)n2)cc(OC)c1OC was run?
A: 2.36%

Q: CCn1c(-c2nonc2N)nc2cnc(Oc3cccc(NC(=O)c4ccc(N(C)C)cc4)c3)cc21 was tested. Which inhibition did it give?
A: 1.15%

Q: COc1ccc(-c2oc3ncnc(N)c3c2-c2ccc(NC(=O)Nc3cc(C(F)(F)F)ccc3F)cc2)cc1 was tested. Which inhibition did it give?
A: 26.6%

Q: With CCN(CC)S(=O)(=O)c1ccc(OC)c(Nc2ncc(-c3ccccc3)o2)c1 as the compound, how does the inhibition read?
A: 40.3%

Q: For Fc1ccc(-c2nn3ncccc3c2-c2ccnc(Nc3ccc4c(c3)OCCO4)n2)cc1, which inhibition is on record?
A: 1.21%

Q: Which inhibition does the source give for CCCN(CCS(C)(=O)=O)Cc1ccc(-c2ccc3ncnc(Nc4ccc(OCc5cccc(F)c5)c(Cl)c4)c3c2)o1 here?
A: 0.75%

Q: CCn1c(-c2nonc2N)nc2c(C#CC(C)(C)O)nc(OC[C@H](N)c3ccccc3)cc21 was tested. Which inhibition did it give?
A: 12.1%

Q: Which inhibition does the source give for COc1cccc(-c2c[nH]c3c(N/N=C/c4ccncc4)ncnc23)c1 here?
A: 20.4%

Q: How did the inhibition turn out when c1cc(-c2cnn3nc(N4CCOCC4)ccc23)nc(NC2CC2)n1 was run?
A: 52%

Q: With CN(C)CCOc1ccc(-c2nc(-c3ccncc3)c(-c3ccc4c(c3)CC/C4=N\O)[nH]2)cc1 as the compound, how does the inhibition read?
A: 2.18%

Q: Which inhibition does the source give for CCc1nn2ncccc2c1-c1ccnc(NC2CC2)n1 here?
A: 3.21%

Q: For Clc1ccc(-c2nn3ncccc3c2-c2ccnc(Nc3ccccc3)n2)cc1, which inhibition is on record?
A: 1.58%

Q: For COc1cc(/C=N/Nc2ncnc3[nH]ncc23)ccc1O, which inhibition is on record?
A: 28.6%

Q: For NS(=O)(=O)c1ccc(Nc2ncc(-c3ccccc3)o2)cc1, which inhibition is on record?
A: 1.67%

Q: How did the inhibition turn out when COc1ccc2[nH]c3c4[nH]c5ccc(OC)cc5c4c4c(c3c2c1)C(=O)NC4=O was run?
A: 20.3%

target: Dual specificity protein kinase CLK3 (Homo sapiens) (UniProt P49761); conditions: at 0.1 µM
Sequence (P49761 whole entry, looked up): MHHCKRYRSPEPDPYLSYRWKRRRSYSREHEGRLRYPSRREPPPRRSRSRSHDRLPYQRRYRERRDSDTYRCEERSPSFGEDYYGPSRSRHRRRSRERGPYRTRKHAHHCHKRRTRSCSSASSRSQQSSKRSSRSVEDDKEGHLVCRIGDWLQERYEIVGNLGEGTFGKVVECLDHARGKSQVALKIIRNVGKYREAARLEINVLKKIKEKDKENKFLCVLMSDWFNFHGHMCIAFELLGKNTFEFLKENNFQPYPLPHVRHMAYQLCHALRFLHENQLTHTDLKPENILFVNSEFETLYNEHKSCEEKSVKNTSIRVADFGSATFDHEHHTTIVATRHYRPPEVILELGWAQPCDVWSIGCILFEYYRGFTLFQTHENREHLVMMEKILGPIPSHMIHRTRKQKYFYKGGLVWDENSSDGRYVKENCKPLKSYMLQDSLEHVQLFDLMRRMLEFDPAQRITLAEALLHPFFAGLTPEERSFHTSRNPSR

Q: How did the inhibition turn out when O=C(Nc1n[nH]c2cc(-c3ccc(F)cc3)ccc12)C1CC1 was run?
A: 1.11%

Q: O=S(=O)(CCNCc1ccc(-c2ccc3ncnc(Nc4ccc(OCc5cccc(F)c5)c(Cl)c4)c3c2)o1)c1ccccc1 was tested. Which inhibition did it give?
A: 0.95%

Q: For COc1cc2ncn(-c3cc(OCc4ccccc4C(F)(F)F)c(C(=O)N(C)C)s3)c2cc1OC, which inhibition is on record?
A: 0.46%

Q: Which inhibition does the source give for COc1ccc(-c2cc3c(N)ncnc3o2)cc1 here?
A: 0.59%

Q: With Cc1ccc2c(-c3ccnc(Nc4ccccc4)n3)c(-c3ccc(F)cc3)nn2n1 as the compound, how does the inhibition read?
A: 1.04%

Q: Nc1nc(-c2cccc(Cl)c2)c(-c2ccc3ncccc3n2)s1 was tested. Which inhibition did it give?
A: 2.15%

Q: With CNC(=O)c1cncc(/C=C/c2ccccc2Cl)c1 as the compound, how does the inhibition read?
A: -0.85%

Q: For COc1ccc2c(-c3ccnc(Nc4cccc(OC(F)(F)F)c4)n3)cnn2n1, which inhibition is on record?
A: 13.2%

Q: With CCCN1CCC(c2ccc(Nc3nc(Nc4cc(F)ccc4C(N)=O)c4cc[nH]c4n3)c(OC)c2)CC1 as the compound, how does the inhibition read?
A: 3.2%

Q: For COc1cc2c(cc1Nc1nc(Nc3ccsc3C(N)=O)c3cc[nH]c3n1)N(C(=O)CN(C)C)CCC2(C)C, which inhibition is on record?
A: 2%

Q: For Fc1ccc(-c2cc(-c3c[nH]nc3-c3ccccn3)ccn2)cc1, which inhibition is on record?
A: 1.32%

Q: CCNC(=O)O[C@H]1CN[C@H](C#Cc2cc3ncnc(Nc4ccc(OCc5cccc(F)c5)c(Cl)c4)c3s2)C1 was tested. Which inhibition did it give?
A: 0.76%

Q: c1ccc(COc2ccc(Nc3ncnc4ccc(-c5ccco5)cc34)cc2)cc1 was tested. Which inhibition did it give?
A: -0.79%

Q: With NC(=O)c1sc(-n2cnc3ccc(C(F)(F)F)cc32)cc1OCc1ccccc1Br as the compound, how does the inhibition read?
A: 2.31%

Q: For CS(=O)(=O)CCNCc1ccc(-c2ccc3ncnc(Nc4ccc(OCc5ccccc5)c(C(F)(F)F)c4)c3c2)o1, which inhibition is on record?
A: 0.57%

Q: With CC(=O)Nc1cccc(C#Cc2cncnc2Nc2ccc(OCc3cccc(F)c3)c(Cl)c2)c1 as the compound, how does the inhibition read?
A: -0.12%

Q: With CCn1c(-c2nonc2N)nc2ccccc21 as the compound, how does the inhibition read?
A: 1.2%

Q: With COc1cccc(-n2ncc3c(N/N=C/c4ccc(F)cc4)ncnc32)c1 as the compound, how does the inhibition read?
A: 3.03%

Q: How did the inhibition turn out when CCN1CCC(CC(=O)Nc2n[nH]c3nnc(-c4cccc(F)c4F)cc23)CC1 was run?
A: -0.51%

Q: With COc1cc(Nc2nccc(Nc3ccc4c(C)n[nH]c4c3)n2)cc(OC)c1OC as the compound, how does the inhibition read?
A: 0.25%

Q: CCn1c(-c2nonc2N)nc2cnc(Oc3cccc(NC(=O)c4ccc(N(C)C)cc4)c3)cc21 was tested. Which inhibition did it give?
A: 0.38%

Q: With COc1ccc(-c2oc3ncnc(N)c3c2-c2ccc(NC(=O)Nc3cc(C(F)(F)F)ccc3F)cc2)cc1 as the compound, how does the inhibition read?
A: 1.97%

Q: CCN(CC)S(=O)(=O)c1ccc(OC)c(Nc2ncc(-c3ccccc3)o2)c1 was tested. Which inhibition did it give?
A: 0.64%

Q: Which inhibition does the source give for Fc1ccc(-c2nn3ncccc3c2-c2ccnc(Nc3ccc4c(c3)OCCO4)n2)cc1 here?
A: 1.15%

Q: For CCCN(CCS(C)(=O)=O)Cc1ccc(-c2ccc3ncnc(Nc4ccc(OCc5cccc(F)c5)c(Cl)c4)c3c2)o1, which inhibition is on record?
A: 1.51%

Q: Which inhibition does the source give for CCn1c(-c2nonc2N)nc2c(C#CC(C)(C)O)nc(OC[C@H](N)c3ccccc3)cc21 here?
A: 1.29%

Q: Which inhibition does the source give for COc1cccc(-c2c[nH]c3c(N/N=C/c4ccncc4)ncnc23)c1 here?
A: 2.11%

Q: c1cc(-c2cnn3nc(N4CCOCC4)ccc23)nc(NC2CC2)n1 was tested. Which inhibition did it give?
A: 1.88%

Q: With CN(C)CCOc1ccc(-c2nc(-c3ccncc3)c(-c3ccc4c(c3)CC/C4=N\O)[nH]2)cc1 as the compound, how does the inhibition read?
A: 1.97%

Q: Which inhibition does the source give for CCc1nn2ncccc2c1-c1ccnc(NC2CC2)n1 here?
A: 0.31%

Q: How did the inhibition turn out when Clc1ccc(-c2nn3ncccc3c2-c2ccnc(Nc3ccccc3)n2)cc1 was run?
A: 1.63%

Q: For COc1cc(/C=N/Nc2ncnc3[nH]ncc23)ccc1O, which inhibition is on record?
A: 2.85%

Q: For NS(=O)(=O)c1ccc(Nc2ncc(-c3ccccc3)o2)cc1, which inhibition is on record?
A: 2.28%

Q: COc1ccc2[nH]c3c4[nH]c5ccc(OC)cc5c4c4c(c3c2c1)C(=O)NC4=O was tested. Which inhibition did it give?
A: 2.17%

— ChEMBL document CHEMBL1961873, “Compounds: GSK PKIS; Assays: Nanosyn kinase panel” (2012)
